Source: PubChem BioAssay (Tox21)
Inconclusive results are not listed. Calls of active or inactive are those of the source. Unless noted, calls come from the whole dose curve; as a rule, active = well fitted curve in the direction sought with a large enough effect in the repeat runs; inconclusive = weak or mixed curves; inactive = no such curve, though single readings can be large; an effect the other way counts as inactive or inconclusive.

Legend:
[1] = qHTS assay for small molecule agonists of the p53 signaling pathway (AID 651631; calls by dose curve; note: nearly all actives have a fitted effect of over 15% in size)
Outline: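 We treat p53RE-bla HCT-116 cells with compounds for 16 h at 37 °C, add LiveBLAzer B/G FRET substrate for 2 h at room temperature, and measure fluorescence intensity.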

[2] = qHTS assay for small molecules that induce genotoxicity in human embryonic kidney cells expressing luciferase-tagged ATAD5 (AID 651632); note: nearly all actives have a fitted effect of over 15% in size
Outline: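 Test compounds were delivered by pin tool onto HEK293T reporter cells (2,000/well) expressing ATAD5 fused to luciferase. After 16 hr at 37C, 5% CO2, Amplite was added for 30 min at room temperature and luminescence was measured.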

[3] = qHTS assay for small molecule agonists of the p53 signaling pathway - cell viability (AID 651633; calls by dose curve;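 note: p53RE-bla HCT reporter cells with a stable beta-lactamase p53 reporter; series mostly up to about 83 µM; nearly all actives have a fitted effect of over 30% in size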)
Outline: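 p53RE-bla cells, seeded at 4,000 per well and rested 5 h at 37 C/5% CO2, received compounds in DMSO for 16 h at 37 C. CellTiter-Glo was then added, and luminescence was read after 30 min at room temperature to gauge cytotoxicity.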

[4] = qHTS assay for small molecules that induce genotoxicity in human embryonic kidney cells expressing luciferase-tagged ATAD5 - cell viability (AID 651634; calls by dose curve; note: nearly all actives have a fitted effect of over 25% in size)
Outline: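 Quantitative high-throughput format. HEK293T cells expressing ATAD5 fused to luciferase were plated at 2,000 cells/well and treated 15.5 hr with compound versus DMSO. Viability was determined by fluorescent live-cell protease substrate, 30 min at 37C.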

[5] = qHTS assay for small molecule disruptors of the mitochondrial membrane potential - cell viability (AID 720634; calls by dose curve;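 note: human HepG2 liver cancer cells; series mostly up to about 83 µM; nearly all actives have a fitted effect of over 20% in size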)
Outline: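 Same-well counter-screen: following the MMP dye addition, CellTiter-Glo was added to 1 hr compound-treated HepG2 cells and luminescence read after 30 min at room temperature.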

[6] = qHTS assay to test for compound auto fluorescence at 590 nm (red) in HepG2 cells (AID 720674)
Outline: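 Rose Bengal sodium served as the red fluorophore standard. HepG2 monolayers (overnight attachment, MEM with 10% FBS) were exposed to test compounds for 1 hr at 37 C and read at Ex 540/Em 590 nm.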

[7] = qHTS assay to test for compound auto fluorescence at 535 nm (green) in HepG2 cells (AID 720675)
[8] = qHTS assay to test for compound auto fluorescence at 460 nm (blue) in HEK293 cells (AID 720678)
Outline: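 After cell attachment (4-5 hr, 37C), compounds were pinned onto HEK293 monolayers in 10% dialyzed FBS medium. The blue channel (405/460 nm) was read following overnight culture. Equivalency was calculated against triamterene.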

[9] = qHTS assay to test for compound auto fluorescence at 590 nm (red) in HEK293 cells (AID 720679)
Outline: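 Plates of HEK293 cells (10% dialyzed FBS) are treated with 23 nL compound or DMSO vehicle after a 4-5 hr attachment period, incubated overnight at 37C, and read for red fluorescence at 540/590nm.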

[10] = qHTS assay to test for compound auto fluorescence at 535 nm (green) in HEK293 cells (AID 720680)
[11] = qHTS assay to test for compound auto fluorescence at 460 nm (blue) in HEK293 cell free culture (AID 720681)
Outline: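 Test compounds were pinned into cell-free culture medium (DMEM with 10% FBS) and fluorescence was read directly at Ex/Em 405/460 nm. Signals were expressed as fluorescence equivalents of triamterene, with DMSO vehicle as control.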

[12] = qHTS assay to test for compound auto fluorescence at 535 nm (green) in HEK293 cell free culture (AID 720682)
Outline: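 Green-channel intensity (Ex/Em 485/535 nm) was recorded from compound-treated wells containing only DMEM with 10% FBS. Fluorescein provided the equivalency standard.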

[13] = qHTS assay to test for compound auto fluorescence at 590 nm (red) in HEK293 cell free culture (AID 720683)
Outline: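 Tox21 10K library compounds were pinned into cell-free DMEM with 10% FBS and fluorescence was read at excitation 540 nm. Activity is expressed as Rose Bengal sodium equivalency.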

[14] = qHTS assay to test for compound auto fluorescence at 590 nm (red) in HepG2 cell free culture (AID 720684)
Outline: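 Ex 540 / Em 590 nm read of compound in cell-free MEM (10% FBS). Rose Bengal sodium reference.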

[15] = qHTS assay to test for compound auto fluorescence at 460 nm (blue) in HepG2 cell free culture (AID 720685)
Outline: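 Cell-free plates of MEM plus 10% FBS received 23 nL compound or DMSO vehicle; blue-channel (405/460 nm) intensity scored against triamterene as reference fluorophore.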

[16] = qHTS assay to test for compound auto fluorescence at 535 nm (green) in HepG2 cell free culture (AID 720686)
[17] = qHTS assay to test for compound auto fluorescence at 460 nm (blue) in HepG2 cells (AID 720687)
Outline: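 Cells (2,000/well in MEM with 10% FBS) attached overnight at 37 C, then were exposed to compound or DMSO for 1 hr at 37 C, 5% CO2. Fluorescence read at Ex/Em 405/460 nm, expressed as triamterene-equivalent signal.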

[18] = biological target: Glucocorticoid receptor (Homo sapiens) (UniProt P04150); test: qHTS assay to identify small molecule agonists of the glucocorticoid receptor (GR) signaling pathway (AID 720691; active = well fitted activation curve with a large enough effect in the signal ratio in the repeat runs, not every such curve was filed as active; the % refers to the signal ratio)
Outline: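 A HeLa cervical cancer line expressing GR and a glucocorticoid response element-driven beta-lactamase gene is treated with compounds for 18 h; LiveBLAzer B/G FRET substrate is then applied and fluorescence read.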

[19] = biological target: Glucocorticoid receptor (Homo sapiens) (UniProt P04150); test: qHTS assay to identify small molecule antagonists of the glucocorticoid receptor (GR) signaling pathway (AID 720692; active = well fitted inhibition curve with a large enough effect in the signal ratio in the repeat runs, not every such curve was filed as active; the % refers to the signal ratio)
Outline: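 GRE-bla HeLa line, dex-stimulated (5 nM final). Compound exposure 18 h, 37 C. Beta-lactamase FRET read after 2 h RT substrate.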

[20] = qHTS assay for small molecule disruptors of the mitochondrial membrane potential (AID 720635)
Outline: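 HepG2 cells (2,000/well) attached overnight at 37C, then took compound for 1 hr at 37C, 5% CO2. Mito-MPS dye was added for 30 min; fluorescence was read at 490/535 nm (monomers) and 540/590 nm (aggregates).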
% is set by controls: 0 for no effect and ±100 for the full control effect.

Chain of Glucocorticoid receptor (Homo sapiens) (P04150 whole entry, looked up): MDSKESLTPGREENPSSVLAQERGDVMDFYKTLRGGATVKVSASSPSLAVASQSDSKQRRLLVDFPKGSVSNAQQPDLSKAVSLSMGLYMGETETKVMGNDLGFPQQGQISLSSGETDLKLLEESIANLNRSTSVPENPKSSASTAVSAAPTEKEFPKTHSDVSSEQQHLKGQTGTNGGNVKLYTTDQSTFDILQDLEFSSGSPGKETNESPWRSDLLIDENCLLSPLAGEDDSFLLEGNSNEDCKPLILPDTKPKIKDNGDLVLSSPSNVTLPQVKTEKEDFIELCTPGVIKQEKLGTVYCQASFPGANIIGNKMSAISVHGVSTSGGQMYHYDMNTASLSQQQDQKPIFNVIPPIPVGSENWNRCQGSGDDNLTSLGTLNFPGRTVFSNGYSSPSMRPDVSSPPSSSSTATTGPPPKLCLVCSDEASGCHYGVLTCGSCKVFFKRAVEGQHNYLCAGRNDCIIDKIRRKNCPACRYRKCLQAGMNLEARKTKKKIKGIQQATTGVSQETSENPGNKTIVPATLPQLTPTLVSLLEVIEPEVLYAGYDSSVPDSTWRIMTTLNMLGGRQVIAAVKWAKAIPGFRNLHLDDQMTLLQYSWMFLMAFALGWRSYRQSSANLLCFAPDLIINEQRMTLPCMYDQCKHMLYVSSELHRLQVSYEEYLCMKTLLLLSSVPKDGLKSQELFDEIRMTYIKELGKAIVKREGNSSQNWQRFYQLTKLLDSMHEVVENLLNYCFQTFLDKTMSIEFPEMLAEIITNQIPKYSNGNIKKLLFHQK

OC(CCN1CCCCC1)(c1ccccc1)C1CC2C=CC1C2 (configuration not stated)
inactive: outcome [1] | Potency [2] | outcome [3] | Potency [4] | Potency [5] | outcome [6] | outcome [7] | outcome [8] | outcome [9] | outcome [10] | outcome [11] | outcome [12] | outcome [13] | outcome [14] | outcome [15] | outcome [16] | outcome [17] | Potency [18] | Potency [19]

NC(=O)c1cn(Cc2c(F)cccc2F)nn1
inactive: outcome [1] | Potency [2] | outcome [3] | Potency [5] | Potency [20] | outcome [6] | outcome [7] | outcome [8] | outcome [9] | outcome [10] | outcome [11] | outcome [12] | outcome [13] | outcome [14] | outcome [15] | outcome [16] | outcome [17]

CCC(=O)OC(C)c1ccccc1 (configuration not stated)
inactive: outcome [1] | Potency [2] | outcome [3] | Potency [4] | Potency [5] | outcome [6] | outcome [7] | outcome [8] | outcome [9] | outcome [10] | outcome [11] | outcome [12] | outcome [13] | outcome [14] | outcome [16] | outcome [17] | Potency [18]

CO[Si](CCCOCC1CO1)(OC)OC (configuration not stated)
inactive: outcome [1] | Potency [2] | outcome [3] | Potency [5] | Potency [20] | outcome [6] | outcome [7] | outcome [8] | outcome [9] | outcome [10] | outcome [11] | outcome [12] | outcome [13] | outcome [14] | outcome [15] | outcome [16] | outcome [17] | Potency [18] | Potency [19]

NC(=O)COCCN1CCN(C(c2ccccc2)c2ccc(Cl)cc2)CC1 (configuration not stated)
inactive: outcome [1] | Potency [2] | outcome [3] | Potency [4] | Potency [5] | outcome [7] | outcome [8] | outcome [9] | outcome [10] | outcome [11] | outcome [12] | outcome [13] | outcome [14] | outcome [15] | outcome [16] | outcome [17] | Potency [18] | Potency [19]

O=C1CCCC(=O)C1
inactive: outcome [1] | Potency [2] | outcome [3] | Potency [5] | Potency [20] | outcome [6] | outcome [7] | outcome [8] | outcome [9] | outcome [10] | outcome [11] | outcome [12] | outcome [13] | outcome [14] | outcome [15] | outcome [16] | outcome [17] | Potency [18] | Potency [19]

O=C(O)CCCl
inactive: outcome [1] | Potency [2] | outcome [3] | Potency [5] | Potency [20] | outcome [7] | outcome [8] | outcome [9] | outcome [10] | outcome [11] | outcome [12] | outcome [13] | outcome [14] | outcome [15] | outcome [16] | outcome [17] | Potency [18] | Potency [19]

CC1(C)C(O)C(C)(C)C1O (configuration not stated)
inactive: outcome [1] | Potency [2] | outcome [3] | Potency [4] | Potency [5] | outcome [6] | outcome [7] | outcome [8] | outcome [9] | outcome [10] | outcome [11] | outcome [12] | outcome [13] | outcome [14] | outcome [15] | outcome [16] | outcome [17] | Potency [18] | Potency [19]

CCC(C)S (configuration not stated)
inactive: activation [1] -2.85% [at 3.72 µM] | activation [2] 1.12% [at 3.63 µM] | activity change, negative = cytotoxicity [3] -9.49% [at 3.63 µM] | activity, negative = cytotoxicity [4] -7.36% [at 3.63 µM] | activity change, negative = cytotoxicity [5] 9.33% [at 3.63 µM] | fluorescence, % of fluorescein control [7] -0.0052% [at 3.72 µM] | fluorescence, % of triamterene [8] 0.0233% [at 3.72 µM] | fluorescence, % of fluorescent control [9] 0.243% [at 3.72 µM] | fluorescence, % of fluorescein [10] 0.0934% [at 3.72 µM] | fluorescence, % of fluorescent control [11] 0.0638% [at 3.72 µM] | activity change [12] -0.0524% [at 3.72 µM] | fluorescence, % of fluorescent control [13] -0.0589% [at 3.72 µM] | fluorescence, % of Rose Bengal [14] -0.203% [at 3.72 µM] | fluorescence, % of fluorescent control [15] -0.0422% [at 3.72 µM] | fluorescence, % of fluorescein control [16] 0.0002% [at 3.72 µM] | fluorescence, % of fluorescent control [17] -0.0637% [at 3.72 µM] | activation [18] -0.406% [at 3.1 µM] | activity change, negative = inhibition [19] 1.31% [at 3.15 µM]

CCc1nccnc1CC
inactive: outcome [1] | Potency [2] | outcome [3] | Potency [4] | Potency [5] | outcome [6] | outcome [7] | outcome [8] | outcome [9] | outcome [10] | outcome [11] | outcome [12] | outcome [13] | outcome [14] | outcome [16] | outcome [17]

C=C[Si](OC(=C)C)(OC(=C)C)OC(=C)C
inactive: outcome [1] | Potency [2] | outcome [3] | Potency [4] | Potency [5] | outcome [6] | outcome [7] | outcome [8] | outcome [9] | outcome [10] | outcome [12] | outcome [13] | outcome [14] | outcome [15] | outcome [16] | outcome [17]

CCCCCCCCCCCCCC=O
inactive: activation [1] -3.36% [at 8.3 µM] | activation [2] 2.51% [at 8.08 µM] | activity change, negative = cytotoxicity [3] 18.4% [at 8.08 µM] | activity change, negative = cytotoxicity [5] 12.2% [at 8.08 µM] | ratio activity, negative = MMP loss [20] 25.8% [at 8.08 µM] | fluorescence, relative to Rose Bengal [6] 0.0167% [at 3.72 µM] | fluorescence, % of fluorescein control [7] 0.0875% [at 3.72 µM] | fluorescence, % of triamterene [8] -0.166% [at 3.72 µM] | fluorescence, % of fluorescent control [9] -0.804% [at 3.72 µM] | fluorescence, % of fluorescein [10] 0.0656% [at 3.72 µM] | fluorescence, % of fluorescent control [11] -0.0434% [at 3.72 µM] | activity change [12] -0.0074% [at 3.72 µM] | fluorescence, % of fluorescent control [13] 0.0516% [at 3.72 µM] | fluorescence, % of Rose Bengal [14] 0.0058% [at 3.72 µM] | fluorescence, % of fluorescent control [15] -0.0093% [at 3.72 µM] | fluorescence, % of fluorescein control [16] 0.0349% [at 3.72 µM] | fluorescence, % of fluorescent control [17] -0.0327% [at 3.72 µM]

N=C(N)c1ccc2cc(OC(=O)c3ccc(N=C(N)N)cc3)ccc2c1
inactive: outcome [1] | Potency [2] | outcome [3] | Potency [5] | outcome [6] | outcome [7] | outcome [8] | outcome [9] | outcome [10] | outcome [11] | outcome [12] | outcome [13] | outcome [14] | outcome [15] | outcome [16] | outcome [17]

COC(C)(C)CCCC(C)CC=O (configuration not stated)
inactive: outcome [1] | Potency [2] | outcome [3] | Potency [4] | Potency [5] | outcome [7] | outcome [8] | outcome [9] | outcome [10] | outcome [11] | outcome [12] | outcome [13] | outcome [14] | outcome [15] | outcome [16] | outcome [17] | Potency [18] | Potency [19]
